# Measured values taken from the supplement of paper PMC3414501.
# Structures can show the parent of a compound that is named as a salt.
# What was measured:
# [1] = tested on: S. cerevisiae SK1 pCDA2-eGFP (USY613), sporulating; test: CDA2-GFP sporulation assay sensitivity score (z-score vs DMSO controls); higher = stronger inhibition of sporulation, active = hit call of the paper;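 further: active if sensitivity score above 5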
# [2] = tested on: S. cerevisiae AD1-9 (efflux-pump deficient), vegetative growth in YPD; test: growth sensitivity score (doubling time z-score vs DMSO controls); higher = slower growth, strongly negative scores also mark growth inhibition (complete suppression), active = hit call of the paper
# How it was run: (§1)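 Optical density of Saccharomyces cerevisiae cultures in microtiter plates was followed every 15 min for 24 hours after seeding at an OD600 of 0.065. Eight solvent-only wells were run per experiment. Growth sensitivity scores were found by subtracting the solvent-only mean from the compound mean and dividing by the solvent-only standard deviation.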
# [3] = tested on: S. cerevisiae BY4741 (wild-type), vegetative growth in YPD; test: as above
# How it was run: as §1
# [4] = stock concentration (mM, diluted 1:100): 10
# [5] = stock concentration (mM, diluted 1:100): 8.2
# [6] = stock concentration (mM, diluted 1:100): 9.8
# [7] = stock concentration (mM, diluted 1:100): 10.1
# [8] = stock concentration (mM, diluted 1:100): 8.6
# [9] = stock concentration (mM, diluted 1:100): 7.7
# [10] = stock concentration (mM, diluted 1:100): 7.3
# [11] = stock concentration (mM, diluted 1:100): 9
structure (smiles),measurement,setting,value
c1cncc([C@@H]2CCCN2)c1 [Nornicotine],CDA2-GFP sporulation assay sensitivity score,[1]; [4],2.1 (inactive)
same,growth sensitivity score,[2]; [4],-0.25 (inactive)
same,growth sensitivity score,[3]; [4],0.91 (inactive)
C[C@]12CC[C@H]3[C@@H](CCC4=CC(=O)CC[C@@H]43)[C@@H]1CC[C@@H]2O [19-Nortestosterone],CDA2-GFP sporulation assay sensitivity score,[1]; [4],1.91 (inactive)
same,growth sensitivity score,[2]; [4],5.3 (active)
same,growth sensitivity score,[3]; [4],2.24 (active)
O=C1Nc2ccc(Cl)cc2C(c2ccccc2Cl)=NC1O (centres undefined) [Lorazepam],CDA2-GFP sporulation assay sensitivity score,[1]; [4],5 (inactive)
same,growth sensitivity score,[2]; [4],2.16 (active)
same,growth sensitivity score,[3]; [4],-0.91 (inactive)
O=C(O)C(Cl)Cl [Dichloroacetic acid],CDA2-GFP sporulation assay sensitivity score,[1]; [4],1.21 (inactive)
same,growth sensitivity score,[2]; [4],0.15 (inactive)
same,growth sensitivity score,[3]; [4],-0.8 (inactive)
CC[C@@H]1C=CC=CC[C@H](C)[C@@H](O)[C@@H](C)C(=O)[C@H](C)[C@@H](O)[C@H](C)C(=O)[C@H](C)[C@@H](O)[C@H](C)C=CC(=O)O[C@H]2[C@@H](C)[C@@H](CC1)O[C@@]1(CC[C@@H](C)[C@@H](C[C@H](C)O)O1)[C@@H]2C [Oligomycin c],CDA2-GFP sporulation assay sensitivity score,[1]; [4],-1.43 (inactive)
same,growth sensitivity score,[2]; [4],0.66 (inactive)
same,growth sensitivity score,[3]; [4],1.53 (inactive)
CC[C@]1(O)CC[C@H]2[C@@H]3CCC4=CCCC[C@@H]4[C@H]3CC[C@@]21C [Ethylestrenol],CDA2-GFP sporulation assay sensitivity score,[1]; [4],8.75 (active)
same,growth sensitivity score,[2]; [4],93.9 (active)
same,growth sensitivity score,[3]; [4],2.86 (active)
C#CCN(C)[C@H](C)Cc1ccccc1 [Selegiline],CDA2-GFP sporulation assay sensitivity score,[1]; [4],-0.13 (inactive)
same,growth sensitivity score,[2]; [4],-1.83 (inactive)
same,growth sensitivity score,[3]; [4],0.07 (inactive)
COc1ccc2c(c1)[C@]13CCCC[C@@H]1[C@H](C2)N(C)CC3 [Dextromethorphan hydrobromide],CDA2-GFP sporulation assay sensitivity score,[1]; [5],14.1 (active)
same,growth sensitivity score,[2]; [5],-0.05 (inactive)
same,growth sensitivity score,[3]; [5],-0.39 (inactive)
c1ccc(Cn2ccnc2)cc1 [1-Benzylimidazole],CDA2-GFP sporulation assay sensitivity score,[1]; [4],2.48 (inactive)
same,growth sensitivity score,[2]; [4],-1.25 (inactive)
same,growth sensitivity score,[3]; [4],-1.22 (inactive)
CN1CC[C@]2(c3cccc(O)c3)Cc3nc4ccccc4cc3C[C@H]2C1,CDA2-GFP sporulation assay sensitivity score,[1]; [6],5.85 (inactive)
same,growth sensitivity score,[2]; [6],-2.02
same,growth sensitivity score,[3]; [6],0.13 (inactive)
FC(F)(F)c1cccc(N2CCNCC2)c1,CDA2-GFP sporulation assay sensitivity score,[1]; [4],0.69 (inactive)
same,growth sensitivity score,[2]; [4],2.22 (active)
same,growth sensitivity score,[3]; [4],1.25 (inactive)
c1ccc2c3c([nH]c2c1)CNCC3 [Tryptoline],CDA2-GFP sporulation assay sensitivity score,[1]; [4],11.7 (active)
same,growth sensitivity score,[2]; [4],-1.27 (inactive)
same,growth sensitivity score,[3]; [4],-1.07 (inactive)
CC[C@@H](C(N)=O)N1CCCC1=O [Levetiracetam],CDA2-GFP sporulation assay sensitivity score,[1]; [7],1.7 (inactive)
same,growth sensitivity score,[2]; [7],-2.51
same,growth sensitivity score,[3]; [7],-1.26 (inactive)
CC(NC(C)(C)C)C(=O)c1cccc(Cl)c1 (centres undefined) [Amfebutamone hydrochloride],CDA2-GFP sporulation assay sensitivity score,[1]; [7],0.84 (inactive)
same,growth sensitivity score,[2]; [7],0.01 (inactive)
same,growth sensitivity score,[3]; [7],-0.7 (inactive)
CCOC(=O)C1(c2ccccc2)CCN(CCC(C#N)(c2ccccc2)c2ccccc2)CC1 [Diphenoxylate],CDA2-GFP sporulation assay sensitivity score,[1]; [8],1.47 (inactive)
same,growth sensitivity score,[2]; [8],5.75 (active)
same,growth sensitivity score,[3]; [8],-0.94 (inactive)
Oc1cc2c(cc1O)[C@H]1c3ccccc3CN[C@@H]1CC2,CDA2-GFP sporulation assay sensitivity score,[1]; [4],-1.42 (inactive)
same,growth sensitivity score,[2]; [4],0.66 (inactive)
same,growth sensitivity score,[3]; [4],0.31 (inactive)
CCC(COC(=O)c1cc(OC)c(OC)c(OC)c1)(c1ccccc1)N(C)C (centres undefined) [Trimebutine maleate],CDA2-GFP sporulation assay sensitivity score,[1]; [9],0.35 (inactive)
same,growth sensitivity score,[2]; [9],3.33 (active)
same,growth sensitivity score,[3]; [9],0.59 (inactive)
CN1[C@@H]2CC(OC(=O)[C@H](CO)c3ccccc3)C[C@H]1[C@@H]1O[C@@H]12 (some centres undefined),CDA2-GFP sporulation assay sensitivity score,[1]; [10],-0.1 (inactive)
same,growth sensitivity score,[2]; [10],-1.56 (inactive)
same,growth sensitivity score,[3]; [10],-0.06 (inactive)
O=C1CN=C(c2ccccc2)c2cc([N+](=O)[O-])ccc2N1 [Nitrazepam],CDA2-GFP sporulation assay sensitivity score,[1]; [4],-0.69 (inactive)
same,growth sensitivity score,[2]; [4],8.16 (active)
same,growth sensitivity score,[3]; [4],2.01 (active)
CN=C1CN(O)C(c2ccccc2)=c2cc(Cl)ccc2=N1 [Chlordiazepoxide],CDA2-GFP sporulation assay sensitivity score,[1]; [4],1.73 (inactive)
same,growth sensitivity score,[2]; [4],0.94 (inactive)
same,growth sensitivity score,[3]; [4],1.44 (inactive)
Cc1ncc2n1-c1ccc(Cl)cc1C(c1ccccc1F)=NC2 [Midazolam hydrochloride],CDA2-GFP sporulation assay sensitivity score,[1]; [11],6.54 (active)
same,growth sensitivity score,[2]; [11],12.1 (active)
same,growth sensitivity score,[3]; [11],0.95 (inactive)
CCN(CC)CCOC(=O)C(O)(c1ccccc1)c1ccccc1 [Benactyzine hydrochloride],CDA2-GFP sporulation assay sensitivity score,[1]; [4],0.09 (inactive)
same,growth sensitivity score,[2]; [4],-0.44 (inactive)
same,growth sensitivity score,[3]; [4],-0.83 (inactive)
NC1=NC(=O)C(c2ccccc2)O1 (centres undefined) [Pemoline],CDA2-GFP sporulation assay sensitivity score,[1]; [4],0.99 (inactive)
same,growth sensitivity score,[2]; [4],0.67 (inactive)
same,growth sensitivity score,[3]; [4],-1.83 (inactive)
CCOC(=O)c1cncn1[C@H](C)c1ccccc1 [Etomidate],CDA2-GFP sporulation assay sensitivity score,[1]; [7],6.33 (active)
same,growth sensitivity score,[2]; [7],7.78 (active)
same,growth sensitivity score,[3]; [7],2.21 (active)
COc1ccc2[nH]cc(CCN)c2c1 [5-Methoxytryptamine],CDA2-GFP sporulation assay sensitivity score,[1]; [4],3.61 (inactive)
same,growth sensitivity score,[2]; [4],-1.13 (inactive)
same,growth sensitivity score,[3]; [4],0.09 (inactive)
NC(=O)OCCCc1ccccc1 [Phenprobamate],CDA2-GFP sporulation assay sensitivity score,[1]; [7],-0.41 (inactive)
same,growth sensitivity score,[2]; [7],-0.54 (inactive)
same,growth sensitivity score,[3]; [7],0.48 (inactive)
CNC1CC(c2ccc(Cl)c(Cl)c2)c2ccccc21 (centres undefined) [Indatraline],CDA2-GFP sporulation assay sensitivity score,[1]; [4],2.43 (inactive)
